# This is a sample that favours compounds with a hit; in the whole collection about 0.96% have one here.
# TRHR agonist – activates the human TRH receptor | TRHR cells, calcium flux fluo-8, FDSS agonist mode | activation, % at 2 µM | 360,000 tested, 0.18% active; in the data active = activation above about 30%
#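 In this calcium-flux screen, cells bearing human TRHR are dye-loaded with fluo-8, baselined for 10 cycles, then exposed to library compounds; positive kinetic calcium responses during the agonist phase mark hits, with TRH as control.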
# TRPML1 blocker – blocks the human TRPML1 channel. activity change, negative = inhibition, % (test concentration not listed). TRPML1-inducible cells, Ca2+ dye fluorescence, FDSS; hits give low values; inhibition of EC80 agonist-evoked calcium signal. AID 624415. Q9GZU1. 390,000 tested, 0.02% active; in the data active = activity change below about -50%; inconclusive = between about -30% and that limit;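 note: stimulus is agonist 54-4 at its EC80 concentration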
# Target sequence (Q9GZU1 whole entry, looked up): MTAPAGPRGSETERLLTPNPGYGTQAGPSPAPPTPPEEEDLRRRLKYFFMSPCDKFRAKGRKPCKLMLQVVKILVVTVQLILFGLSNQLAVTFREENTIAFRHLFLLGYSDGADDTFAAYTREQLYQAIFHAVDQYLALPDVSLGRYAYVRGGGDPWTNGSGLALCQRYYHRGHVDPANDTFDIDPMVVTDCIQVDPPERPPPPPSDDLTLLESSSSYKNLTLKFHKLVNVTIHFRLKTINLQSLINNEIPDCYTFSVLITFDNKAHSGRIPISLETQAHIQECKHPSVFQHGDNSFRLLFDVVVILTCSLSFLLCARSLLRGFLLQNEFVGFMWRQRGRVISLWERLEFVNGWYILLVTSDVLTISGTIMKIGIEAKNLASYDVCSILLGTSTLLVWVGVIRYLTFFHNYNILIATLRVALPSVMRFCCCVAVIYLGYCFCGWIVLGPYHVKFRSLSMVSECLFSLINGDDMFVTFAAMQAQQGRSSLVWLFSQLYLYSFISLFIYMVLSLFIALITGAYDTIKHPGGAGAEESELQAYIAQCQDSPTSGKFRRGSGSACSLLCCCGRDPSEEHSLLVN
#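 TRPML1-DL cells, Tet-induced overnight (~16 h, 37 °C) at 1,500 cells/well, were loaded with Ca8 no-wash dye plus quencher for 45-90 min at room temperature. Compounds were pinned during FDSS kinetic reading; agonist 54-4 at EC80 (4 uM final) then added.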
# TRPV1 potentiator – enhances activation of the human vanilloid receptor TRPV1; potentiation, % at 8.33 µM; Q8NER1; TRPV1-expressing cells, Fluo-8 calcium influx, capsaicin EC20 potentiation; 320,000 tested, 0.02% active; in the data active = potentiation above about 80%; inconclusive = between about 30% and that limit
#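 TRPV1-expressing cells were cultured overnight at 35.5C and loaded with Fluo-8 calcium dye for 40 to 90 min at room temperature. After a 10 s baseline, compound was added and calcium influx was read kinetically for 3 min (ex 480/em 520 nm).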
# TRPV1 agonist – activates the human vanilloid receptor TRPV1 | Q8NER1 | TRPV1-expressing cells, Fluo-8 calcium influx, agonist mode | activation, % at 8.33 µM | 320,000 tested, 0.19% active | AID 540275; in the data active = activation above about 80%; inconclusive = between about 30% and that limit
#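 Fluo-8 calcium influx in TRPV1-expressing cells, kinetic read (ex 480/em 520 nm). Compound added and read 3 min for agonist activity, followed by capsaicin at EC20 final and 2 min further read for enhancement.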
# TRHR PAM – allosteric enhancers of human TRH receptor. P34981. TRHR cells, fluo-8 calcium fluorescence, EC20 TRH enhancement. enhancement, % at 2 µM. 360,000 tested, 0.66% active. AID 493056; in the data active = enhancement above about 30%
#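 Enhancer read-out: after compound pinning and an initial kinetic agonist-mode read, an EC20 of TRH (10 nM final) was injected and fluo-8 calcium signal (Ex 480/Em 530) followed at 1 s/cycle for 100 cycles in TRHR-expressing cells.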
# TRPML1 agonist – agonists of human TRPML1 channel; AID 624414; activation, % (concentration not given with the values); 410,000 tested, 0.12% active; TRPML1-expressing cells, Ca2+ dye fluorescence, FDSS; Q9GZU1; in the data active = activation above about 50%; inconclusive = mostly about 30% to 49%
#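 Cells: TRPML1-DL, 1X Tet inducer, ~16 h at 37 degrees C/5% CO2. Dye: ABD Ca8 no-wash + quencher, 45-90 min RT. Read: 10 s baseline, compound add, 110 s agonist phase; 54-4 EC80 (4uM final), 110 s antagonist phase.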
# A number is an active result; – = inactive; ? = inconclusive; · = no result given.
SMILES,TRHR agonist,TRPML1 blocker,TRPV1 potentiator,TRPV1 agonist,TRHR PAM,TRPML1 agonist
Cc1csc(=O)n1CC(=O)OCC(=O)Nc1ccc(F)c(F)c1,–,–,–,–,33,–
CCN1/C(=C/c2ccc3cc(C)cc(C)c3[n+]2CC)Sc2cc(C)ccc21,–,–,–,–,35,–
CC(C)OC(=O)c1cccc(-c2ccc(C=O)o2)c1,–,–,?,–,36,–
O=C(NC1CCN(Cc2ccccc2)C1)c1cc(COc2ccc(F)cc2F)on1 (stereo not given),–,–,–,–,31,–
Oc1ccccc1C1C=C(c2ccc3c(c2)OCO3)NC(c2ccc(Br)cc2)N1 (stereo not given),·,·,·,·,·,–
Cc1cc2c(s1)c1cnn(Cc3ccc(F)c(Cl)c3)c(=O)c1n2C,–,·,·,·,–,·
CCO[C@H]1OC(C(=O)N2CCN(Cc3ccc4c(c3)OCO4)CC2)=C[C@@H](C2CCCCC2)[C@@H]1CCCO,–,–,–,?,38,–
O=C1C(=O)C(c2ccc(O)cc2O)Oc2cc(O)cc(O)c21 (stereo not given),·,·,·,·,·,–
Cc1cccc(OCC(=O)Nc2ccc(-c3nc4ccccc4o3)cc2)c1C,–,–,·,·,31,–
CC1CN(c2ccc(NS(=O)(=O)c3ccccc3)cc2C(=O)O)CC(C)O1 (stereo not given),–,–,–,–,–,–
COC(=O)c1[nH]c2ccc(Cl)cc2c1NC(=O)CN1CCc2cc(OC)c(OC)cc2C1,–,–,–,–,–,–
Cc1c(Br)cc(F)c([S+](=O)([O-])N2CCN([S+](=O)([O-])c3ccc4c(c3)OCCO4)CC2)c1F,–,·,·,·,–,·
CC(C)NS(=O)(=O)c1ccc(NC(=O)C(C)OC(=O)CCCOc2ccccc2)cc1 (stereo not given),–,–,–,–,30,–
CC(=O)C[C@H]1c2cc(F)cc(F)c2S(=O)(=O)N1C1CCN(Cc2ccccc2)CC1,·,·,·,·,·,–
O=C1c2ccccc2C(=O)N1CCSC(=S)N1CCOCC1,–,–,–,–,41,–
COc1ccc(CCNC(=O)C(=O)NCC(c2ccco2)S(=O)(=O)c2ccc(F)cc2)cc1 (stereo not given),–,–,·,·,36,–
O=C(NCCc1ccc(Cl)cc1)c1cccs1,–,–,–,81,–,–
O=C(Nc1nc2ccccc2[nH]1)c1cccc(S(=O)(=O)N2CCOCC2)c1,–,–,–,80,–,–
Cc1cc(-c2nnc(SCc3ccccn3)o2)no1,–,–,–,–,31,–
CCN1/C(=C/c2ccc3cccc(C)c3[n+]2CC)Sc2ccccc21,·,–,·,·,·,58
Cc1cc(C)n(-c2ccc(NC(=O)C3CCCCN3Cc3cccc4c3OCO4)cc2)n1 (stereo not given),–,–,–,–,30,–
CCCn1c(=O)c2sccc2n2c(CCCC(=O)NCc3cccnc3)nnc12,–,–,–,–,–,–
COc1ccc(C(=O)NCCc2csc(-c3ccc(Cl)cc3)n2)c(OC)c1,–,–,·,·,36,–
Cc1cc(C(=O)OCC(=O)N(C)c2ccccc2)ccc1[N+](=O)[O-],–,–,–,–,35,–
O=C(CCCOc1ccc(Cl)cc1)N1CCCCC1,–,–,–,90,–,–
SMILES,TRHR agonist,TRPML1 blocker,TRPV1 potentiator,TRPV1 agonist,TRHR PAM,TRPML1 agonist
O=C1CCN2C=Nc3cccc4ccc1c2c34,136,–,–,?,–,?
CCc1ccc(/C=C2/SC(N3CCOCC3)=NC2=O)cc1,–,–,–,85,–,–
CN(C)c1ccc(C=Cc2nccc3ccccc23)cc1,·,·,·,·,·,–
O=C(NCCc1ccc(Cl)cc1)c1cc2ccccn2n1,–,–,–,87,–,–
CCSc1nnc(NC(=O)C(C)Sc2nc3ccccc3[nH]2)s1 (stereo not given),–,–,–,–,36,–
O=C(N/N=C\c1ccc(Cl)s1)c1ccc(Cn2cccn2)o1,–,–,–,?,–,–
c1ccc(Cn2nnnc2C(c2ccccc2)N2CCN(Cc3ccncc3)CC2)cc1 (stereo not given),·,·,·,·,·,–
CC1(C)Cc2c(C#N)c(N3CCN(C(=O)c4ccccc4)CC3)nc(-c3ccco3)c2CS1,–,–,–,–,33,–
COc1ccc(-c2cc(=O)n(CCC#N)[nH]2)cc1,–,–,–,–,–,–
CCCCNc1c(-c2ccc(OC)c(SC3CCCCC3)c2)nc2cc(C)ccn12,–,–,–,88,–,–

# Screening results as filed in PubChem BioAssay.
